The results in this text go back to PubChem BioAssay AID2023 (NMMLSC, 2009).

Screen size: about 320,000 compounds; about 1,100 (0.34%) were called active. Shown is part of a subset that was picked to be rich in actives. Unmarked numbers belong to inactive results.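 How the source made its calls: active means GFP response vs DMSO above a set limit, about the screen mean plus 3 SD (cut at about 150% in these data); inconclusive means under 70 cell events counted for the yeast strain; inactive means the rest.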

This test is described as follows: modulators of LAP4-GFP expression in yeast, primary screen, S. cerevisiae, multiplex flow cytometry, MLPCN library (AID 2023). The following applies: 3 h, at 10 µM, hits give high values, median GFP as percent of DMSO wells.
Consider `Cc1cccc(C)c1NC(=O)CN(C)C(=O)CCC(=O)c1ccccc1`, for which the GFP response vs DMSO was 104%. As for `O=c1[nH]c2ccccc2n2c(-c3ccccc3)nnc12`, the GFP response vs DMSO was 87.9%. With `CC(NC(=O)C1CCCN(S(=O)(=O)c2ccc(-n3cnnn3)cc2)C1)c1ccc(F)cc1` (stereo unspecified) the figure was 83.4%; with `C=CCC1(CC=C)CCCN1C(=O)CC1C(=O)NCCN1Cc1ccccc1OC` (stereo unspecified), 93%. Regarding `CCOC(=O)N1CCN(C(=O)c2cn(C)c3ccc(S(=O)(=O)N(CC)CC)cc3c2=O)CC1`, the GFP response vs DMSO is 102%. For `COc1cnc(-c2ccccn2)nc1Oc1ccc(C(C)(C)C)cc1`, the GFP response vs DMSO was 107%. As to `CC(C)c1ccc(NC2CCCN(C(=O)c3ccncc3)C2)cc1` (stereo unspecified), the GFP response vs DMSO is 93.3%.

On to `Cc1cc2ccccc2n1CCNC(=O)COc1ccc2ccccc2c1`, for which the GFP response vs DMSO was 112%. With `Oc1c(CN2CCN(c3ccc(F)cc3)CC2)cc(Cl)c2cccnc12` the figure was 203% (active); with `Cc1cc(NC(=O)CN2C(=O)NC(CCc3ccccc3)C2=O)no1` (stereo unspecified), 92.5%. In the case of `CCCCNc1c(-c2ccc(OC)c(Sc3ccc(OC)cc3)c2)nc2ccc(Cl)cn12`, the GFP response vs DMSO is 141%. With `O=C1CCC/C=C\C[C@@H](CC(=O)N(CCO)Cc2ccccc2)C(=O)NCCO1`, the GFP response vs DMSO was 85.9%. For the compound `O=C(NCCS(=O)(=O)c1ccc(Br)cc1)c1ccccc1Cl`, the GFP response vs DMSO is 102%.

With `COc1cc(F)c(C2=CC(=O)CC(C)(C)C2)cc1F`, the GFP response vs DMSO was 118%.

Regarding `CC(C)CC(=O)N1CCN(Cc2cccc(Cl)c2)CC1`, the GFP response vs DMSO was 102%. Consider `Oc1ccc(Br)cc1C=Nc1ccc2[nH]ncc2c1`, for which the GFP response vs DMSO was 93.5%.

As to `CC12CN3CCN(CC(C3)/C1=N\NC(=O)c1ccccc1N)C2`, the GFP response vs DMSO was 102%. Consider `CC1=NNC(=O)C1Cc1c(Cl)cccc1Cl` (stereo unspecified), for which the GFP response vs DMSO was 98.6%. As for `Cc1ccc(C(C[N+](=O)[O-])c2c(C)cc3ccccn23)cc1` (stereo unspecified), the GFP response vs DMSO was 97.5%.

Consider `CCn1c(SCC(=O)Nc2ccc(OC)c(OC)c2)nnc1-c1c[nH]c2ccccc12`, for which the GFP response vs DMSO was 98.2%. For the compound `CC1(C)CC(=O)CC2(C1)NCC(c1ccccc1Cl)c1c2[nH]c2ccccc12` (stereo unspecified), the GFP response vs DMSO was 107%. For `CC(C)c1ccc(NC(=O)C2CCCN(S(=O)(=O)c3cccnc3)C2)cc1` (stereo unspecified), the GFP response vs DMSO is 94.4%. Take `CCOC(=O)CCC(=O)OCC(=O)NC(C)C1CC2CCC1C2` (stereo unspecified): the GFP response vs DMSO was 100%. With `O=C(C1CCCO1)N1CCN(C(=S)Nc2cccc(Cl)c2)CC1` (stereo unspecified) the figure was 95.7%; with `O=C1Oc2ccccc2C(=O)/C1=C/c1ccccc1O`, 208% (active); with `S=C1SCN(CCN2CCOCC2)CN1Cc1ccccc1`, 111%. With `CCCCCCSc1ccc(-c2nc3ccc(Cl)cn3c2NCc2ccccc2)cc1` the figure was 99.4%; with `CCC(=C/c1sc2ccc3ccccc3c2[n+]1C)/C=C1\Sc2ccc3ccccc3c2N1C`, 283% (active). On to `O=C(CN1CCCSc2ccccc21)N1CCN(S(=O)(=O)c2cccc(F)c2)CC1`, for which the GFP response vs DMSO is 110%. Turning to `CC(C)[C@@H]1COC(c2cccc(C3=N[C@H](C(C)C)CO3)c2)=N1`, the GFP response vs DMSO was 163% (active). For the compound `CCOC(=O)/C=c1\s/c(=C\c2ccc(C#N)cc2)c(=O)n1CC(=O)Nc1cccc(C)c1C`, the GFP response vs DMSO is 96.9%. Turning to `NC(N)=N/N=C/c1ccc(OCc2ccc(Cl)cc2Cl)cc1`, the GFP response vs DMSO is 160% (active). Take `CCCc1ccc(OCCNC(=O)c2ccco2)cc1`: the GFP response vs DMSO was 83.5%. `Cc1cc(=O)n2nc(N3CCCC(C(=O)NCc4cccc(Cl)c4)C3)sc2n1` (stereo unspecified): the GFP response vs DMSO is 92.2%. Regarding `Cc1ccc(-c2nn(C(C)(C)C)c3ncnc(N)c23)cc1`, the GFP response vs DMSO is 190% (active). As for `Brc1ccc(Nc2c3c(nc4ncnn24)CCC3)cc1`, the GFP response vs DMSO is 103%. Take `O=C(OC1CCOC1=O)c1cccc(S(=O)(=O)Nc2ccc(F)cc2)c1` (stereo unspecified): the GFP response vs DMSO was 95.1%.

As to `CCc1nnc(SCc2cccc(F)c2)nc1CC`, the GFP response vs DMSO was 152% (active).

Consider `FC(F)(F)c1cnc(Oc2ccccc2-c2nnc(-c3ccc(Cl)cc3)o2)c(Cl)c1`, for which the GFP response vs DMSO was 96.3%.

On to `COc1cccc(NC(=O)C2CCCN(c3ncnc4c3nc3n4CCCCC3)C2)c1` (stereo unspecified), for which the GFP response vs DMSO was 94.5%. With `CCn1c(=S)[nH]c2cc(S(=O)(=O)N3CCOCC3)ccc21`, the GFP response vs DMSO is 89.3%.

`C/C(N)=C(\C#N)C(=O)NCCc1ccccn1`: the GFP response vs DMSO was 87.1%. In the case of `O=C(/C=C/c1ccc(Cl)c([N+](=O)[O-])c1)c1cccnc1` it was 236% (active); in that of `CC(C)=CCC/C(C)=C/C(=O)O`, 105%. Regarding `Cc1[nH][nH]c(=O)c1C(c1ccc(-c2ccc(Cl)cc2)o1)c1c(C)[nH][nH]c1=O`, the GFP response vs DMSO is 184% (active). In the case of `O=C(c1cccc(Cl)c1)N1CCN(Cc2ccccc2)CC1`, the GFP response vs DMSO is 101%.

`O=C(Nc1ccc(Cl)cc1)c1cccc(OC(=S)N2CCOCC2)c1`: the GFP response vs DMSO was 65.6%.

Take `Cc1cc2ccccc2n1CCC(=O)O`: the GFP response vs DMSO was 154% (active). For `CN(C)CCc1c[nH]c2ccc(Cn3cncn3)cc12`, the GFP response vs DMSO is 119%.

For `COc1ccc(NC(=O)C2C3C=CC(C3)C2C(=O)NCc2ccccn2)c(OC)c1` (stereo unspecified), the GFP response vs DMSO is 92.5%. As for `CCOC(=O)Cn1c(=O)oc2cc(S(=O)(=O)N(C)Cc3ccco3)ccc21`, the GFP response vs DMSO was 107%. For `Cc1cc(=O)n2nc(N3CCCC(C(=O)NCCC4=CCCCC4)C3)sc2n1` (stereo unspecified), the GFP response vs DMSO is 196% (active). Consider `COc1ccccc1C(=O)Nc1ccc(OCc2nnc3c4ccccc4c(C)nn23)cc1`, for which the GFP response vs DMSO was 102%.

Consider `Fc1ccc(/C=N/Nc2nc(-c3cccnc3)nc3ccccc23)cc1`, for which the GFP response vs DMSO was 165% (active). On to `CCOc1ccc(-n2c(SC(C)C(=O)OC)nc3c(c2=O)SCC3)cc1` (stereo unspecified), for which the GFP response vs DMSO is 95.9%. Regarding `Cc1ccc(-c2nn(-c3ccccc3)cc2C(=O)NC2CCC(O)CC2)cc1` (stereo unspecified), the GFP response vs DMSO is 94.9%. As for `O=C(NNC(=S)NC(=O)c1cn(-c2ccccc2)nc1-c1ccccc1)c1ccncc1`, the GFP response vs DMSO was 159% (active). Take `CN1CCCc2cc(C#N)c(=O)[nH]c21`: the GFP response vs DMSO is 105%. Take `CCc1noc(C)c1C(=O)Nc1nc2ccc(OC)cc2s1`: the GFP response vs DMSO is 152% (active). For `NC(=O)c1ccccc1N=Cc1ccc2ccccc2c1`, the GFP response vs DMSO is 88.2%.

Take `Cc1ccc(C(=O)NNC(=O)C(C)Oc2ccc3ccccc3c2)o1` (stereo unspecified): the GFP response vs DMSO was 104%.
